Ecoli rRNA inh: selective bacterial rRNA inhibition in E. coli. E. coli WT GFP vs humanized-ribosome RFP mutants, fluorescence, 24 h; active compounds read low; DMSO median 0, no signal -100. GFP signal change (wild-type ribosome), % (test concentration not listed). actives 1.6% (n = 350,000);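 active = significant combined selectivity score with lowered wild-type GFP, culture density cut under 30%, mutant RFP and density less affected; inactive = any of these conditions unmet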
MITF TRPM1 HTS: increases MITF-driven TRPM1 promoter luciferase signal | SK-MEL-5 TRPM1-promoter luciferase, 24 h; % of positive control, neutral wells = 0 | activation, % at 12.5 µM | actives 0.75% (n = 300,000) | AID 588334;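 active = mean activation of at least 80% with every replicate also reaching 80%; inconclusive = mean reaches 80% but some replicate falls short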
Wnt act: activates Wnt/beta-catenin signaling in a reporter cell assay. activator, plate reader. actives 1.2% (n = 300,000). activation, % at 9.35 µM; in the data active = activation above about 30%, passing the limit was not always enough; inconclusive = no clear call, values can overlap the other calls
AF4-AF9 inh: blocks AF4 peptide binding to human AF9; AlphaScreen, biotin-AF4 peptide binding to FLAG-AF9; inhibition, % at 10 µM; actives 0.47% (n = 350,000); AID 651704;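 active = every replicate reaching a set inhibition limit, whatever the replicate mean, cut at about 25% in these data; inconclusive = mean inhibition reaches that limit but some replicates miss it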
Target sequence (P42568 whole entry, looked up): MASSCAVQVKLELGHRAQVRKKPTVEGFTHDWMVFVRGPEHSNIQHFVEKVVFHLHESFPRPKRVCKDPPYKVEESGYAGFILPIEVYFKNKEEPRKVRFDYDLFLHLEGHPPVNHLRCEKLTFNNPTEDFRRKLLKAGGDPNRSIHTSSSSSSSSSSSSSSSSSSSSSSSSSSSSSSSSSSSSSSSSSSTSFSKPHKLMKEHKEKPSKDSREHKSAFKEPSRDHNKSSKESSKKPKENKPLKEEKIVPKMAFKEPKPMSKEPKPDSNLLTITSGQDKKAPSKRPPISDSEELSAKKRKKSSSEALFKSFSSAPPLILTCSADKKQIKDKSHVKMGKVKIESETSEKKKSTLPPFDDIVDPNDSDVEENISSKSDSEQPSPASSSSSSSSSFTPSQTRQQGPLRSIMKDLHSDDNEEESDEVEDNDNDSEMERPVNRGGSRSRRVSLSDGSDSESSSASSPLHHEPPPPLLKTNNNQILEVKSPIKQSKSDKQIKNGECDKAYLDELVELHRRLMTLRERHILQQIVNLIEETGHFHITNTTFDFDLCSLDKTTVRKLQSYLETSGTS
esBAF inh: inhibitors of esBAF chromatin remodeling in mouse ES cells; Bmi1-luciferase knock-in reporter, 24 h; 100% = twice the neutral-well signal; reporter increase, % at 12.5 µM; actives 2% (n = 350,000); AID 602393; in the data active = activation above about 40%; inconclusive = no clear call, values can overlap the other calls;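 note: a rise in the Bmi1 reporter signal indicates esBAF inhibition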
AID977621: wild-type E. coli growth inhibition versus H69 humanized strain – H69 mutant RFP, wild-type GFP, cherry-pick, dose response; activity change, negative = inhibition at 50 µM; shares compounds with Ecoli rRNA inh; 1,900 tested, under 10 active; AID 977621; fluorescence, 24 h;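 active = Wild-type ribosome reporter drop at least double the humanized mutant ribosome reporter drop, growth loss under a set limit; inconclusive = no clear call, values can overlap the other calls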;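 note: wild-type GFP and H69 mutant RFP strains grown together 50/50 in each well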
AID977628: growth of wild-type and h24-humanized E. coli strains – h24 mutant RFP vs wild-type GFP, cherry-pick, dose response; shares compounds with Ecoli rRNA inh; 1,900 tested, under 10 active; E. coli WT GFP strain growth, fluorescence, 24 h; activity change, negative = inhibition at 50 µM;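 active = compound lowering the normal-ribosome reporter at least twice as much as the humanized-ribosome reporter, growth loss under a set limit; inconclusive = no clear call, values can overlap the other calls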;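 note: wild-type GFP and h24 humanized RFP strains co-cultured 1 to 1 per well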
Large screens that a line does not name were inactive (follow-up assays come after a bar, where shown). Most compounds without a hit are left out; they make up all but 3.7% or so of the library.

O=C(COC(=O)c1cccc(S(=O)(=O)N2CCCCC2)c1)NCc1cccc(Cl)c1	Ecoli rRNA inh -15 (no result: MITF TRPM1 HTS) | AID977628 inactive
Cn1c(NCc2ccccc2Cl)nc2ccccc21	esBAF inh inconclusive
CCOC(=O)C1=C(CSc2nc(-c3ccccc3)ccc2C#N)OC(N)=C(C#N)C1c1ccccc1 (stereo not given)	esBAF inh inconclusive (no result: Ecoli rRNA inh, AF4-AF9 inh)
O=C(Nc1ccc(Cl)cn1)c1ccc([N+](=O)[O-])o1	Ecoli rRNA inh -21, Wnt act 54 (no result: esBAF inh) | AID977621 inactive | AID977628 inactive
COC(=O)c1sc(C(C)(C)C)cc1CS(=O)(=O)c1ccc(Cl)cc1	Ecoli rRNA inh -31 (no result: esBAF inh) | AID977621 inactive | AID977628 inactive
C[C@@H]1CN([C@@H](C)CO)C(=O)c2cc(NS(=O)(=O)c3ccc(F)cc3)ccc2O[C@@H]1CN(C)C(=O)Nc1ccc2c(c1)OCO2	none (no result: MITF TRPM1 HTS, Wnt act)
O=C(N[C@@H]1C=C[C@@H](CC(=O)N2CCCCC2)O[C@@H]1CO)c1ccc2c(c1)OCO2	none (no result: MITF TRPM1 HTS, Wnt act)
CCOC(=O)c1sc(Nc2cccc(Cl)c2)nc1C	Ecoli rRNA inh -23 (no result: MITF TRPM1 HTS, esBAF inh) | AID977621 inactive | AID977628 inactive
CC(=O)c1cccc(NC(=O)C2CCCN(S(C)(=O)=O)C2)c1 (stereo not given)	Ecoli rRNA inh -27 | AID977621 inactive | AID977628 inactive
COc1cccc(NC(=O)Nc2ccncc2)c1	none (no result: Ecoli rRNA inh, AF4-AF9 inh, esBAF inh)
C[C@@H]1CCCCO[C@@H](CN(C)C)[C@H](C)CN([C@@H](C)CO)C(=O)c2cc(NC(=O)CCCN(C)C)ccc2O1	none (no result: MITF TRPM1 HTS, Wnt act, AF4-AF9 inh)
CNC(=O)c1cc(C(=O)c2ccc(C(F)(F)F)cc2F)c[nH]1	Ecoli rRNA inh -25 | AID977621 inactive | AID977628 inconclusive
CCCCN(C(=O)CSCC(=O)Nc1ccc(OC)cc1)c1c(N)n(CC(C)C)c(=O)[nH]c1=O	none
COc1cc2c(cc1OC)C1(C)N(CC2)C(C(C)=O)=NN1c1ccc(Cl)cc1 (stereo not given)	Ecoli rRNA inh -17 (no result: MITF TRPM1 HTS, esBAF inh) | AID977621 inactive
Cc1cc2nc(-c3ccc4c(c3)CCC4)ccn2n1	Ecoli rRNA inh -31 (no result: esBAF inh) | AID977628 inconclusive
C[C@@H]1CN([C@@H](C)CO)C(=O)c2ccccc2-c2ccccc2CO[C@@H]1CN(C)Cc1ccc(-c2ccccc2)cc1	none (no result: MITF TRPM1 HTS, Wnt act, AF4-AF9 inh, esBAF inh)
COc1cc(CCN(C(=O)c2cc3ccccc3[nH]2)C(c2ccccn2)c2nc3ccccc3[nH]2)cc(OC)c1 (stereo not given)	Ecoli rRNA inh -26 (no result: MITF TRPM1 HTS) | AID977621 inactive | AID977628 inactive
COc1ccc(NC(=S)N2CCC(NC(=O)c3ccccc3C)CC2)cc1	none
CC(NC(=O)OC(C)(C)C)C(=O)Oc1ccc2ccc(=O)oc2c1 (stereo not given)	none (no result: Ecoli rRNA inh, Wnt act, AF4-AF9 inh)
CCC(NC(=O)c1ccccc1NC(=O)c1ccco1)C(=O)NNC(=O)c1ccc(OC)cc1 (stereo not given)	none (no result: Wnt act, esBAF inh)
O=C(Cc1cccs1)Nc1ccc(Cl)cc1	none (no result: Ecoli rRNA inh, AF4-AF9 inh)
CC(=O)c1ccc(NC(=O)c2ccc([N+](=O)[O-])o2)cc1	Ecoli rRNA inh -15 (no result: MITF TRPM1 HTS) | AID977628 inactive
Cc1ccccc1CNC(=O)Nc1cccs1	none (no result: Wnt act, AF4-AF9 inh)
CCOC(=O)c1ccc(NC(=O)c2ccc(OC(C)C)c(OC)c2)cc1	Ecoli rRNA inh -26 (no result: esBAF inh) | AID977621 inactive | AID977628 inactive
C=C1CCC[C@]2(C)C[C@H]3OC(=O)C(CNCC(OC)OC)[C@H]3CC12 (stereo not given in full)	none
COc1cccc(S(=O)(=O)N2CCCCN3[C@H](CO)[C@@H](c4ccc(C#CC(C)C)cc4)[C@H]3C2)c1	Ecoli rRNA inh -47 (no result: MITF TRPM1 HTS, Wnt act, esBAF inh) | AID977628 inconclusive
COc1ccc([C@H]2C[C@H](O)C[C@@H](CCn3cc(-c4ccccc4)nn3)O2)cc1	Ecoli rRNA inh -22 (no result: MITF TRPM1 HTS, esBAF inh) | AID977628 inactive
O=C(NCc1ccccc1Cl)c1ccc2c(c1)SC1=NS(=O)(=O)CCN12	Ecoli rRNA inh -20 (no result: esBAF inh) | AID977621 inactive | AID977628 inactive

Bioassay records (PubChem)
